PP5 inh: inhibitors of human protein phosphatase 5 (PP5); AID 1987; P53041; inhibition, % at 6.7 µM; purified PP5c, OMFP substrate fluorescence; hit rate 0.18% among 320,000;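 active means inhibition above the campaign's mean inhibition across all tested compounds plus 3 SD, cut at about 9.5% in these data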
PP1 inh: blocks human PP1-alpha phosphatase, a PP5 counter-screen; P62136; purified PP1alpha, OMFP fluorescence; inhibition, % at 6.7 µM; hit rate 0.9% among 320,000; AID 2235;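 active means inhibition above the mean inhibition of all tested compounds plus 3 SD, computed separately for each screening campaign, cut at about 15% in these data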
Target sequence (P62136 whole entry, looked up): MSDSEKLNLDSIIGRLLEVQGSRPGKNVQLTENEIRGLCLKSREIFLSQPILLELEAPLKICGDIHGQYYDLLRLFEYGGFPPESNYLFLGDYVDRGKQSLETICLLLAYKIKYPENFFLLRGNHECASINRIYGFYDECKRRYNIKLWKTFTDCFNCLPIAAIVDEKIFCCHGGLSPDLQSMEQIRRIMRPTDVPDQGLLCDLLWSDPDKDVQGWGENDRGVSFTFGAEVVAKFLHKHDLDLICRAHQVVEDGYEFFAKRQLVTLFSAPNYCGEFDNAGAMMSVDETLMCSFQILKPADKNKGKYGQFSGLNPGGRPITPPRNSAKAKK
CSC inhib: blocks cancer stem cells | inhibition, % at 7.5 µM | AID 2717 | hit rate 1.1% among 300,000 | cancer stem cell-like cells viability, luminescence; in the data active means inhibition above about 75%; inconclusive means no clear call, values can overlap the other calls; tested in HMLE shEcad cells
SKKanGAS inh: SKKanGAS growth inhibition; S. pyogenes SKKanGAS, kanamycin growth, BacTiter-Glo, 6 h; inhibition, % at 7.5 µM; hit rate 1.3% among 300,000; AID 1662;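 active means mean replicate score, as percent of positive control median, at least 50; inconclusive means mean below 50 but one replicate at or above 50; inactive means mean and every replicate below 50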;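 further: strain carries kanamycin resistance gene driven by streptokinase promoter and grows in 40 µg/ml kanamycin; loss of luminescence reflects streptokinase promoter inhibition or plain growth inhibition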
Beta apoptosis: blocks beta cell apoptosis; INS-1E cytokine-induced death, ATP luminescence, 48 h; percent of positive-control rescue, neutral wells zero; protection from apoptosis, % (no concentration beside the values); hit rate 0.8% among 300,000;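 active means Every replicate reaches about 75%, or at least half do and their mean reaches it too, limit read from the data; inconclusive means At least half of replicates reach the limit but their mean does not; inactive means Under half of replicates reach the limit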;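 further: higher means more ATP so stronger rescue from cytokine killing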
PP1 confirm: human PP1 phosphatase inhibition, confirmation | shares compounds with PP1 inh | purified PP1alpha, OMFP substrate fluorescence | inhibition, % at 6.7 µM | hit rate 52% among 1,900 | AID 2358;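 active means mean PP1 inhibition above a set limit taken from the earlier primary screen, cut at about 15% in these data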
PP5 inh counter: counter-screen for PP1 inhibitors: human PP5 phosphatase inhibition; shares compounds with PP1 inh; purified PP5c, OMFP fluorescence; inhibition, % at 6.7 µM; hit rate 4% among 1,900; AID 2360;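 active means mean PP5 inhibition over triplicate wells above about 9.5% taken from the earlier PP1 screen, limit read from the data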
Large screens that a line does not name were inactive (follow-up assays come after a bar, where shown). This is a sample that favours compounds with a hit; in the whole collection about 3.1% have one here.

C#CCNC(=O)C1=C[C@@H](c2csc3ccccc23)C[C@@H](OCc2ccc(CO)cc2)O1	PP1 inh 72.8 | PP1 confirm inactive | PP5 inh counter inactive
O=c1cc(-c2ccccc2)cc(-c2ccccc2)n1O	PP1 inh 20.0 | PP1 confirm inactive | PP5 inh counter inactive
O=C(O)c1ccc2cccnc2c1O	none
COc1ccc(-c2cc3nc(-c4ccccc4)cc(N4CCC(O)CC4)n3n2)cc1	none (no result: CSC inhib)
CCSc1nc2c(cnn2-c2ccc(C)cc2)c(=O)[nH]1	PP1 inh 22 | PP1 confirm inactive | PP5 inh counter inactive
COc1ccc(-c2c(-c3cc(OC)cc(OC)c3)n(C)c3ccc(-c4ccc5cc[nH]c5c4)cc23)cc1	none (no result: PP5 inh, PP1 inh, CSC inhib, SKKanGAS inh)
CCOc1ccc(Nc2nc(Nc3ccc(O)cc3)nc(C)c2[N+](=O)[O-])cc1	none
Cn1cc(C(=O)N/N=C/c2c(O)ccc3ccccc23)ccc1=O	PP1 inh 26.9, CSC inhib 94.4, Beta apoptosis 92.8 | PP1 confirm 28.9 | PP5 inh counter inactive
COC(=O)c1ccc(CSc2nc3scc(-c4cccs4)c3c(=O)[nH]2)o1	PP1 inh 22.1 | PP1 confirm inactive | PP5 inh counter inactive
CN1CCc2nc3sc(C(=O)C45CC6CC(CC(C6)C4)C5)c(N)c3cc2C1	PP1 inh 29.4 (no result: SKKanGAS inh) | PP1 confirm inactive | PP5 inh counter inactive
O=C(/C=C/c1ccccc1)NC(=S)NNC(=O)c1cnccn1	PP1 inh 22, CSC inhib 87, SKKanGAS inh 64, Beta apoptosis 78 | PP1 confirm 24 | PP5 inh counter inactive
O=C1N=NC(=O)N1c1ccccc1	none
Cc1cccc(N2CCN(C(=O)c3ccc(N4CCCC4=O)cc3)CC2C)c1 (stereo not given)	none (no result: CSC inhib)
COc1cc(/C=C2\C(=N)N3N=C(S(C)(=O)=O)SC3=NC2=O)cc(OC)c1OCCOc1ccccc1C	PP1 inh 30 | PP1 confirm inactive | PP5 inh counter inactive
COCc1ccc(C(=O)N2CCCC(CNC(=O)c3ccc(F)cc3)C2)o1 (stereo not given)	none
CCC(C)Sc1cccc(-c2nc3ccc(Cl)cn3c2NCc2ccccc2)c1 (stereo not given)	PP1 inh 19 | PP1 confirm inactive | PP5 inh counter inactive
Cc1ccccc1NC(=O)COC(=O)/C=C/c1cn(-c2ccccc2)nc1-c1cccnc1	PP1 inh 31.6 | PP1 confirm 31.7 | PP5 inh counter inactive
CC(=O)/C(=N\Nc1ccccc1)Sc1cccc2cccnc12	none
Cc1ccc(NC(=O)Cn2c(O)c(N=NC(N)=S)c3ccccc32)cc1	PP1 inh 21 | PP1 confirm inactive | PP5 inh counter inactive
Cc1cc(NC(=O)CSc2ccc(-c3ccc(Br)cc3)nn2)no1	PP1 inh 18.2 | PP1 confirm inactive | PP5 inh counter inactive
Cc1nn(CC(=O)Nc2ccc3c(c2)nc2n3CCN(C3CCCCC3)C2)c(=O)c2ccccc12	PP1 inh 20.1 | PP1 confirm inactive | PP5 inh counter inactive
O=C(/C=C/c1cccc(F)c1)NCCCn1ccnc1	none
Cc1cc(N2C(=O)C(O)=C(C(=O)c3cc4ccccc4o3)C2c2ccc([N+](=O)[O-])cc2)no1 (stereo not given)	PP1 inh 30 | PP1 confirm 16 | PP5 inh counter inactive
O=C(Nc1nnc(-c2cccs2)o1)c1cccc(C(F)(F)F)c1	PP1 inh 19.9, SKKanGAS inh 92.2 (no result: Beta apoptosis) | PP1 confirm 18.3 | PP5 inh counter inactive
CCCCCCSc1cccc(-c2nc3cc(C)ccn3c2NC2CCCCC2)c1	PP1 inh 19, CSC inhib 83 | PP1 confirm inactive | PP5 inh counter inactive
CC1CCC(NC(=O)C(Cc2ccccc2)n2cccc2)CC1 (stereo not given)	none
CCc1ccc(N(CC(=O)NCCc2ccccc2)C(=O)CCC(=O)Nc2ccccn2)cc1	none (no result: CSC inhib)
CSCCC(NC(=O)COc1ccccc1)C(=O)N(C)CC(=O)Nc1c(C)cccc1C (stereo not given)	PP1 inh 21.4 | PP1 confirm inactive | PP5 inh counter inactive
CCCCNc1c(-c2cccc(-c3cc(C(C)=O)cs3)c2)nc2cc(C)ccn12	none
COc1cc(NC(=O)c2cnc(N)s2)cc(C(=O)Nc2cccc(C(F)(F)F)c2)c1	PP1 inh 32 | PP1 confirm 34 | PP5 inh counter inactive
CCOC(=O)/C(C#N)=C/Nc1ccsc1C(C)=O	none

High-throughput results deposited in PubChem BioAssay by several laboratories.
